# From the supplement of paper PMC12282887
# ± gives the standard deviation of the averaged measurements.
# Key:
# Test in all cases: promoter activity interaction Z-score (Lux/OD deviation from empty-vector control); higher = stronger promoter induction by the compound
# [1] = test system: E. coli BW25113 acrABp lux reporter
# Summary of the method: (§1)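 E. coli BW25113 luxCDABE reporter strains grew at 37°C in 40 µl LB Lennox in 384-well plates, with OD600 and luminescence read every 30 min for 12 h. After integration over 0–8 h for wild type or 1–9 h for deletion strains, wells under 10% of the median growth value were removed. Each score is the Z-transformed residual of growth-normalised luminescence fitted against a control.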
# [2] = test system: E. coli BW25113 micFp lux reporter
# Summary of the method: as §1
# [3] = test system: E. coli BW25113 ompFp lux reporter
# Summary of the method: as §1
# [4] = test system: E. coli BW25113 robp lux reporter
# Summary of the method: as §1
# [5] = test system: E. coli BW25113 soxSp lux reporter
# Summary of the method: as §1
# [6] = test system: E. coli BW25113 tolCp lux reporter
# Summary of the method: as §1
# [7] = 0.12 µg/ml, genetic background: wild type
# [8] = 0.12 µg/ml, genetic background: ΔmarA
# [9] = 0.12 µg/ml, genetic background: Δrob
# [10] = 0.12 µg/ml, genetic background: ΔsoxS
# [11] = 0.24 µg/ml, genetic background: wild type
# [12] = 0.24 µg/ml, genetic background: ΔmarA
# [13] = 0.24 µg/ml, genetic background: Δrob
# [14] = 0.24 µg/ml, genetic background: ΔsoxS
# [15] = 0.48 µg/ml, genetic background: wild type
# [16] = 0.48 µg/ml, genetic background: ΔmarA
# [17] = 0.48 µg/ml, genetic background: Δrob
# [18] = 0.48 µg/ml, genetic background: ΔsoxS
# [19] = 1 µg/ml, genetic background: wild type
# [20] = 1 µg/ml, genetic background: ΔmarA
# [21] = 1 µg/ml, genetic background: ΔsoxS
compound,measurement,setting,value
O=C(N[C@H](CO)[C@H](O)c1ccc([N+](=O)[O-])cc1)C(Cl)Cl [Chloramphenicol],promoter activity interaction Z-score,[1]; [7],0.22 ± 0.098
same,promoter activity interaction Z-score,[1]; [8],-0.0897 ± 1
same,promoter activity interaction Z-score,[1]; [9],0.368 ± 0.066
same,promoter activity interaction Z-score,[1]; [10],0.272 ± 0.11
same,promoter activity interaction Z-score,[1]; [11],0.636 ± 0.41
same,promoter activity interaction Z-score,[1]; [12],-0.23 ± 0.65
same,promoter activity interaction Z-score,[1]; [13],0.312 ± 0.071
same,promoter activity interaction Z-score,[1]; [14],0.433 ± 0.24
same,promoter activity interaction Z-score,[1]; [15],1.1 ± 0.056
same,promoter activity interaction Z-score,[1]; [16],-0.541 ± 0.59
same,promoter activity interaction Z-score,[1]; [17],0.7917 ± 0.0062
same,promoter activity interaction Z-score,[1]; [18],1.11 ± 0.52
same,promoter activity interaction Z-score,[1]; [19],1.46 ± 0.021
same,promoter activity interaction Z-score,[1]; [20],-1.09 ± 0.82
same,promoter activity interaction Z-score,[1]; [21],0.0905
same,promoter activity interaction Z-score,[2]; [7],-0.122 ± 0.054
same,promoter activity interaction Z-score,[2]; [8],-0.0498 ± 0.071
same,promoter activity interaction Z-score,[2]; [9],-0.238 ± 0.013
same,promoter activity interaction Z-score,[2]; [10],0.0558 ± 0.064
same,promoter activity interaction Z-score,[2]; [11],0.0837 ± 0.14
same,promoter activity interaction Z-score,[2]; [12],-0.057 ± 0.033
same,promoter activity interaction Z-score,[2]; [13],-0.128 ± 0.036
same,promoter activity interaction Z-score,[2]; [14],-0.0814 ± 0.0056
same,promoter activity interaction Z-score,[2]; [15],-0.548 ± 0.11
same,promoter activity interaction Z-score,[2]; [16],-0.166 ± 0.013
same,promoter activity interaction Z-score,[2]; [17],0.103 ± 0.18
same,promoter activity interaction Z-score,[2]; [18],0.183 ± 0.15
same,promoter activity interaction Z-score,[2]; [19],-1.17 ± 0.016
same,promoter activity interaction Z-score,[2]; [20],-0.119 ± 0.29
same,promoter activity interaction Z-score,[2]; [21],-0.534
same,promoter activity interaction Z-score,[3]; [7],0.809 ± 0.57
same,promoter activity interaction Z-score,[3]; [8],0.473 ± 0.32
same,promoter activity interaction Z-score,[3]; [9],0.576 ± 0.47
same,promoter activity interaction Z-score,[3]; [10],1.1 ± 0.088
same,promoter activity interaction Z-score,[3]; [11],1.81 ± 0.86
same,promoter activity interaction Z-score,[3]; [12],1.78 ± 0.49
same,promoter activity interaction Z-score,[3]; [13],1.2 ± 0.46
same,promoter activity interaction Z-score,[3]; [14],1.55 ± 0.91
same,promoter activity interaction Z-score,[3]; [15],0.1844 ± 0.0012
same,promoter activity interaction Z-score,[3]; [16],1.34 ± 0.83
same,promoter activity interaction Z-score,[3]; [17],0.797 ± 0.094
same,promoter activity interaction Z-score,[3]; [18],1.6 ± 0.38
same,promoter activity interaction Z-score,[3]; [19],-1.42 ± 0.36
same,promoter activity interaction Z-score,[3]; [20],-1.37 ± 0.11
same,promoter activity interaction Z-score,[3]; [21],-0.525
same,promoter activity interaction Z-score,[4]; [7],-0.00573 ± 0.3
same,promoter activity interaction Z-score,[4]; [8],-0.626 ± 0.41
same,promoter activity interaction Z-score,[4]; [9],-0.328 ± 0.36
same,promoter activity interaction Z-score,[4]; [10],0.732 ± 0.14
same,promoter activity interaction Z-score,[4]; [11],-0.692 ± 0.34
same,promoter activity interaction Z-score,[4]; [12],-0.0133 ± 0.15
same,promoter activity interaction Z-score,[4]; [13],-0.61 ± 0.2
same,promoter activity interaction Z-score,[4]; [14],-0.218 ± 0.31
same,promoter activity interaction Z-score,[4]; [15],-1.41 ± 0.4
same,promoter activity interaction Z-score,[4]; [16],-0.957 ± 0.41
same,promoter activity interaction Z-score,[4]; [17],-1.44 ± 0.12
same,promoter activity interaction Z-score,[4]; [18],-1.17 ± 0.88
same,promoter activity interaction Z-score,[4]; [19],-2.19 ± 0.21
same,promoter activity interaction Z-score,[4]; [20],-1.15 ± 0.94
same,promoter activity interaction Z-score,[5]; [7],-0.0492 ± 0.039
same,promoter activity interaction Z-score,[5]; [8],0.159 ± 0.13
same,promoter activity interaction Z-score,[5]; [9],0.217 ± 0.045
same,promoter activity interaction Z-score,[5]; [10],0.238 ± 0.14
same,promoter activity interaction Z-score,[5]; [11],0.299 ± 0.018
same,promoter activity interaction Z-score,[5]; [12],0.529 ± 0.11
same,promoter activity interaction Z-score,[5]; [13],0.189 ± 0.096
same,promoter activity interaction Z-score,[5]; [14],0.422 ± 0.29
same,promoter activity interaction Z-score,[5]; [15],0.645 ± 0.3
same,promoter activity interaction Z-score,[5]; [16],0.914 ± 0.026
same,promoter activity interaction Z-score,[5]; [17],0.721 ± 0.017
same,promoter activity interaction Z-score,[5]; [18],1.45 ± 1.5
same,promoter activity interaction Z-score,[5]; [19],1.67 ± 0.091
same,promoter activity interaction Z-score,[5]; [20],2.38 ± 0.034
same,promoter activity interaction Z-score,[5]; [21],1.71 ± 1.7
same,promoter activity interaction Z-score,[6]; [7],0.142 ± 1.1
same,promoter activity interaction Z-score,[6]; [8],-0.0323 ± 0.44
same,promoter activity interaction Z-score,[6]; [9],0.149 ± 0.77
same,promoter activity interaction Z-score,[6]; [10],-0.831 ± 0.55
same,promoter activity interaction Z-score,[6]; [11],0.339 ± 0.15
same,promoter activity interaction Z-score,[6]; [12],0.367 ± 0.84
same,promoter activity interaction Z-score,[6]; [13],-0.202 ± 1.4
same,promoter activity interaction Z-score,[6]; [14],0.0632 ± 1
same,promoter activity interaction Z-score,[6]; [15],0.356 ± 1.2
same,promoter activity interaction Z-score,[6]; [16],0.168 ± 0.82
same,promoter activity interaction Z-score,[6]; [17],-0.0545 ± 0.19
same,promoter activity interaction Z-score,[6]; [18],2.03 ± 0.53
same,promoter activity interaction Z-score,[6]; [19],-0.0529 ± 0.35
same,promoter activity interaction Z-score,[6]; [20],-0.256 ± 0.82
same,promoter activity interaction Z-score,[6]; [21],1.66 ± 0.93
